Laboratory results reported in ChEMBL document CHEMBL2218924, “A broad activity screen in support of a chemogenomic map for kinase signalling research and drug discovery” (Biochem J, 2013).

Tests used:
[1] = target: T1, Testis-specific serine/threonine-protein kinase 1 (Homo sapiens) (UniProt Q9BXA7); conditions: at 1 µM
T1 sequence (whole entry): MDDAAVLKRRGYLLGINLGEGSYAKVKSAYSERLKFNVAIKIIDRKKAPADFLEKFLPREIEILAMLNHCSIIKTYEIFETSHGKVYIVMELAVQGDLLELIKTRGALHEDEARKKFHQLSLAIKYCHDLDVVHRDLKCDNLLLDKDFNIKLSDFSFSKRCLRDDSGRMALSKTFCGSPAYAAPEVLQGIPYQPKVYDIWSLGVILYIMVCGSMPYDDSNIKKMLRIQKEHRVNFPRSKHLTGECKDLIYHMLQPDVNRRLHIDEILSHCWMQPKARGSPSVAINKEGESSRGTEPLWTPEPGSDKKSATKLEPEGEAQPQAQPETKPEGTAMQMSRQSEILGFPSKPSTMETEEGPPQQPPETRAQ

[2] = target: T1, Testis-specific serine/threonine-protein kinase 1 (Homo sapiens); conditions: at 10 µM
[3] = target: T2, Testis-specific serine/threonine-protein kinase 2 (Homo sapiens) (UniProt Q96PF2); conditions: at 10 µM
T2 sequence (whole entry): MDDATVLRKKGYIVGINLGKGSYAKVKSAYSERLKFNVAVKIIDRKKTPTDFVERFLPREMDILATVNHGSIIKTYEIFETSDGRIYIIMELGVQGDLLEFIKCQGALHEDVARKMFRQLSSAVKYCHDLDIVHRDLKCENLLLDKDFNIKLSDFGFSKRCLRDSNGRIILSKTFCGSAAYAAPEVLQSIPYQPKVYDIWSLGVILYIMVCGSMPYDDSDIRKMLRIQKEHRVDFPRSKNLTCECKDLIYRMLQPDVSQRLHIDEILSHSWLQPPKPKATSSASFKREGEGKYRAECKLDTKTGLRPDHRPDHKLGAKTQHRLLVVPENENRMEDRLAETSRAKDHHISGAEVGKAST

[4] = target: T3, Tyrosine-protein kinase Tec (Homo sapiens) (UniProt P42680); conditions: at 1 µM
T3 sequence (whole entry): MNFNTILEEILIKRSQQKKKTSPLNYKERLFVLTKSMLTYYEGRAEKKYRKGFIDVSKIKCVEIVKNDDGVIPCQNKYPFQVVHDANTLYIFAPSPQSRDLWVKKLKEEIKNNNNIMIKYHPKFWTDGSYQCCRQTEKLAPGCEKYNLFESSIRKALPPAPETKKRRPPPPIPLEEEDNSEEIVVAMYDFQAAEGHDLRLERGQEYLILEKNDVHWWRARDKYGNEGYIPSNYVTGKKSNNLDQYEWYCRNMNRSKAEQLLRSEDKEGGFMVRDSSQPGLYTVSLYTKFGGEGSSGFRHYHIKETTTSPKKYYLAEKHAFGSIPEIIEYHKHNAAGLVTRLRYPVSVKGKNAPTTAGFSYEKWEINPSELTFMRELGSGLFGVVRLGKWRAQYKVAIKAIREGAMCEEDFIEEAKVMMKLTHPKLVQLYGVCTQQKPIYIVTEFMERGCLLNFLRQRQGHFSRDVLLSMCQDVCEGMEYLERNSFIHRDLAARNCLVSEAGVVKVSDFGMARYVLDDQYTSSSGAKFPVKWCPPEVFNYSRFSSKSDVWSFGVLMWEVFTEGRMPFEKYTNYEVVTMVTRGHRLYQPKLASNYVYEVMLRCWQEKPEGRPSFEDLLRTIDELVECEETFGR

[5] = target: T3, Tyrosine-protein kinase Tec (Homo sapiens); conditions: at 10 µM
[6] = target: Angiopoietin-1 receptor (Homo sapiens) (UniProt Q02763); conditions: at 1 µM
Chain of Angiopoietin-1 receptor (Homo sapiens) (Q02763 whole entry): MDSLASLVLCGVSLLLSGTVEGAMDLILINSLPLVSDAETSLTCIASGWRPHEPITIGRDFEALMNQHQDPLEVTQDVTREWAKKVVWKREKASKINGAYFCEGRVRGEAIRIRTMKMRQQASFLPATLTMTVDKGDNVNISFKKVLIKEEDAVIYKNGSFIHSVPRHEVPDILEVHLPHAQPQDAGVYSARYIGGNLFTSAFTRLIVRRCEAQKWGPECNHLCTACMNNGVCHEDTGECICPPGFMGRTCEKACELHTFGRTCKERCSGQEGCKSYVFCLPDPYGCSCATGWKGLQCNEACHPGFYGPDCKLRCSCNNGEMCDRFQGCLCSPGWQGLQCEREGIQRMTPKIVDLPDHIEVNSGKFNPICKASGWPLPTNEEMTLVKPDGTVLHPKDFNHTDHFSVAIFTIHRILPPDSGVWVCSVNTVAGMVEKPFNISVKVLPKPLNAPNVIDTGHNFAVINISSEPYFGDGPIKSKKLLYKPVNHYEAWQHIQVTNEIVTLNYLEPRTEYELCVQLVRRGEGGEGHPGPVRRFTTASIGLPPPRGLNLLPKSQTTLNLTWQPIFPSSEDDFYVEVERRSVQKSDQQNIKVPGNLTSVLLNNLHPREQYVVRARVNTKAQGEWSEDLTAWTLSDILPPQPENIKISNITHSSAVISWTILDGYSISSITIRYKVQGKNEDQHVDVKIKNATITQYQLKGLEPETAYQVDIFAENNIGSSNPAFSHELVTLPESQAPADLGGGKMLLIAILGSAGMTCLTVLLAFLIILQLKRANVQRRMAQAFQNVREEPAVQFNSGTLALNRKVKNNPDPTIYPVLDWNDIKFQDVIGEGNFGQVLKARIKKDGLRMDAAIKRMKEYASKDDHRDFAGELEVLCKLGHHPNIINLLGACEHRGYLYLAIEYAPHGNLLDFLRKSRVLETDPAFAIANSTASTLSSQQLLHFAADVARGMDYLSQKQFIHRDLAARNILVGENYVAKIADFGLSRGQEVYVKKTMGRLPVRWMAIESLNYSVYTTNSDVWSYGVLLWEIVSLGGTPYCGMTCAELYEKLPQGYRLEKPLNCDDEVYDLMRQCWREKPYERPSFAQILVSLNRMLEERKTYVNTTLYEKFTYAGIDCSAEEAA

[7] = target: Angiopoietin-1 receptor (Homo sapiens) (UniProt Q02763); conditions: at 10 µM
[8] = target: High affinity nerve growth factor receptor (Homo sapiens) (UniProt P04629); conditions: at 1 µM
Chain of High affinity nerve growth factor receptor (Homo sapiens) (P04629 33-796 limits assumed): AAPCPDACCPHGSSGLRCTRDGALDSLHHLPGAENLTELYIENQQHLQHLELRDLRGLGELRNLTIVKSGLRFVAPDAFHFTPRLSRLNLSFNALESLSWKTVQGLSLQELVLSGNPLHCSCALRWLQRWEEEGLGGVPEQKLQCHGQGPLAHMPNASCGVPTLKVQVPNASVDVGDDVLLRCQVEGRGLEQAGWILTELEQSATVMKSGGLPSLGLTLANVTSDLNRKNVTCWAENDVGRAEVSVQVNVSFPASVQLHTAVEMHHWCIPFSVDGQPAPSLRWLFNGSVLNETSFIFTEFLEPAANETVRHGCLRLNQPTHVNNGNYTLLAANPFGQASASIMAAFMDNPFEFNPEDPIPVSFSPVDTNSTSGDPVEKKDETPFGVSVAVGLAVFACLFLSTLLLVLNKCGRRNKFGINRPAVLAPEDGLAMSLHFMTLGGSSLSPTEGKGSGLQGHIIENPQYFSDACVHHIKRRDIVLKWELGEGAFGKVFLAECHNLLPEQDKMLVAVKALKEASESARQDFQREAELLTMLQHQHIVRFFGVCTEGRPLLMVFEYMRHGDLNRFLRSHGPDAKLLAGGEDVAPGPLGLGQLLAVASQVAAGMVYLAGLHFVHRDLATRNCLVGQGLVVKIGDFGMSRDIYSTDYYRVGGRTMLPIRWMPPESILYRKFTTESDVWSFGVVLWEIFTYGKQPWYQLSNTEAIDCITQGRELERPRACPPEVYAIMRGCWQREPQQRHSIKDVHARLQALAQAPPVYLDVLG

[9] = target: High affinity nerve growth factor receptor (Homo sapiens) (UniProt P04629); conditions: at 10 µM
[10] = target: T4, Tyrosine-protein kinase TXK (Homo sapiens) (UniProt P42681); conditions: at 1 µM
T4 sequence (whole entry): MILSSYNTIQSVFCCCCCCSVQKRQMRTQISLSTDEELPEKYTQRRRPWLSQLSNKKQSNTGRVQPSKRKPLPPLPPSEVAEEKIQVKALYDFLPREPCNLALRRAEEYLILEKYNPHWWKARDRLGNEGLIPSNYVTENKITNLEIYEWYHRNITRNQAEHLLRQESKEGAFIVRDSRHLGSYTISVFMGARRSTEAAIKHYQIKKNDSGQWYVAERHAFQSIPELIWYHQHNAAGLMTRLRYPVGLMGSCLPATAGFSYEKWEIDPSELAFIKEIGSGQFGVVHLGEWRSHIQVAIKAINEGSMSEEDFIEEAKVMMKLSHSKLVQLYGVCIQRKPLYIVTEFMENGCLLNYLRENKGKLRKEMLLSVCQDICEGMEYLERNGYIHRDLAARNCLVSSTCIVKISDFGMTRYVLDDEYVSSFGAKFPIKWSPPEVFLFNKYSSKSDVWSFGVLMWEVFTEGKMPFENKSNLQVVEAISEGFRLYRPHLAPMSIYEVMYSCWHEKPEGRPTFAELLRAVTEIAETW

[11] = target: T4, Tyrosine-protein kinase TXK (Homo sapiens); conditions: at 10 µM
[12] = target: T5, Serine/threonine-protein kinase ULK3 (Homo sapiens) (UniProt Q6PHR2); conditions: at 1 µM
T5 sequence (whole entry): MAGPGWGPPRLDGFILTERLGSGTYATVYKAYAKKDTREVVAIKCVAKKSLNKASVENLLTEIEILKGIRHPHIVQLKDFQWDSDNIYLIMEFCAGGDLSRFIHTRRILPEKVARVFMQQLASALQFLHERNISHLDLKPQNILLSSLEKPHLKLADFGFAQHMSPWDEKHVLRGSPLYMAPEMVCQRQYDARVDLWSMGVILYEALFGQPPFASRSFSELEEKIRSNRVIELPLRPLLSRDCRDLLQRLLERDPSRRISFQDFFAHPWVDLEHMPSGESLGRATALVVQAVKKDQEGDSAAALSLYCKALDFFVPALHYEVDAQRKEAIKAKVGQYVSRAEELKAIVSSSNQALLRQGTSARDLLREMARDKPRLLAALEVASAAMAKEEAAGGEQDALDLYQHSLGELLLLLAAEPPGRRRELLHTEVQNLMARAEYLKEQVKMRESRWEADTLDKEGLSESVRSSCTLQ

[13] = target: T5, Serine/threonine-protein kinase ULK3 (Homo sapiens); conditions: at 10 µM
[14] = target: Serine/threonine-protein kinase WNK2 (Homo sapiens) (UniProt Q9Y3S1); conditions: at 1 µM;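 further: residual WNK2 kinase activity expressed as percent of uninhibited control, assayed in MOPS buffer at pH 7.0 containing EDTA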
Chain of Serine/threonine-protein kinase WNK2 (Homo sapiens) (Q9Y3S1 whole entry): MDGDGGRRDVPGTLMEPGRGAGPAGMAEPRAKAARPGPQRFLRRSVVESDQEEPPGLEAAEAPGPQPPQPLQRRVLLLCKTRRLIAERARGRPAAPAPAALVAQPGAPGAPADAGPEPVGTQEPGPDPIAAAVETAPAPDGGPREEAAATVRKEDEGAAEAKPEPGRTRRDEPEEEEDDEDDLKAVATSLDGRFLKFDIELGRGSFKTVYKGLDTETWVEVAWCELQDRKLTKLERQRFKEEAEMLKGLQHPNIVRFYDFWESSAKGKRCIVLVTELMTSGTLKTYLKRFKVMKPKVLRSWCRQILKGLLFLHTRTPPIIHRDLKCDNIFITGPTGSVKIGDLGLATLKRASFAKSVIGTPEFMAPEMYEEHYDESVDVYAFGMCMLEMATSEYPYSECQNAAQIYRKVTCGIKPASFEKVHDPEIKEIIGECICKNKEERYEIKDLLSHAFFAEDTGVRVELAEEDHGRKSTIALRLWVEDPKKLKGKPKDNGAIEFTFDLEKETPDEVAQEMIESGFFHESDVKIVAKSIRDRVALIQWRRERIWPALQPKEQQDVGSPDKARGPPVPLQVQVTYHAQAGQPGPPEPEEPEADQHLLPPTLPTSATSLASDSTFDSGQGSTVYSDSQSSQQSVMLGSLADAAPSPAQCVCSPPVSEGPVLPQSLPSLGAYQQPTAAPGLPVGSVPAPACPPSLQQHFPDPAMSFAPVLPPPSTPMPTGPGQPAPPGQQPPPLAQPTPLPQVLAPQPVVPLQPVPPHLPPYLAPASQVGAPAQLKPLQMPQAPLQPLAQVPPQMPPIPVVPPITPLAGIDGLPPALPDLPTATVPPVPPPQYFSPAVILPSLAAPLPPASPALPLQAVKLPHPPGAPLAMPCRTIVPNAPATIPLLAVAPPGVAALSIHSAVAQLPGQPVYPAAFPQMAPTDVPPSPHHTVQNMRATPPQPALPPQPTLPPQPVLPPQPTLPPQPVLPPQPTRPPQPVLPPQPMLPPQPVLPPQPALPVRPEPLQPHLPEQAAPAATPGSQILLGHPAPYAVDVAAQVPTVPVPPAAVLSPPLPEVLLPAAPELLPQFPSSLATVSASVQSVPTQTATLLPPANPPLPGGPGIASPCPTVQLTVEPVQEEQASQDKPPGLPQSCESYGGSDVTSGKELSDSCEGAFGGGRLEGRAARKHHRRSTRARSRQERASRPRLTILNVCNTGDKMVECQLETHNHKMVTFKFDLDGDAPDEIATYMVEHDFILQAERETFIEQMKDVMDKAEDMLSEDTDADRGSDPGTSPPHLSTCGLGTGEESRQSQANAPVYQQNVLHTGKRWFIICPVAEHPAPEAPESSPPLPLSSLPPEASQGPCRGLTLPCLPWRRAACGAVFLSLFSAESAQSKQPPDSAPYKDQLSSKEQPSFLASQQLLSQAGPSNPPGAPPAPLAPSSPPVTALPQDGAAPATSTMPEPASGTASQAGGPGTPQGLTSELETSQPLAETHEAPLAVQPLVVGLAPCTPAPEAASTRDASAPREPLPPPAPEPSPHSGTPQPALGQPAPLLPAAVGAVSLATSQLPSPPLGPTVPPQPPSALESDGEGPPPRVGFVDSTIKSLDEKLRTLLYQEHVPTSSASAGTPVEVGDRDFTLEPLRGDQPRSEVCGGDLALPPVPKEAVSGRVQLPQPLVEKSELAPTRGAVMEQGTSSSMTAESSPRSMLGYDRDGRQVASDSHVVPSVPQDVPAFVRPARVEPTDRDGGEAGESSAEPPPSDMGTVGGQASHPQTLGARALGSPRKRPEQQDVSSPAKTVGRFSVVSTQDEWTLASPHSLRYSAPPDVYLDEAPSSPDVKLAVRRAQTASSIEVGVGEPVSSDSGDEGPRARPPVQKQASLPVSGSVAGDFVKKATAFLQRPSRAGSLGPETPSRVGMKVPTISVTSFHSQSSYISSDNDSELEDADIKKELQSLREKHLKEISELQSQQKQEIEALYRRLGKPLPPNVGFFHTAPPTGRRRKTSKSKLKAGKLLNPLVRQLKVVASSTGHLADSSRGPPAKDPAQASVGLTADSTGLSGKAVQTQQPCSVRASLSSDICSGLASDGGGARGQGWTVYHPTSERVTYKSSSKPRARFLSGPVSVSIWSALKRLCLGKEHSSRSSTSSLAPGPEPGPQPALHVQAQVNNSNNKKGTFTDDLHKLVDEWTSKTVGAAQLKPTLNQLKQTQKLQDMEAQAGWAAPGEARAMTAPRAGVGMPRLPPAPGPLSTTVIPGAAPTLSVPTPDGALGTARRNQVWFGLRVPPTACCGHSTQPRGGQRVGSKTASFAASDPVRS

[15] = target: BDNF/NT-3 growth factors receptor (Homo sapiens) (UniProt Q16620); conditions: at 1 µM
[16] = target: BDNF/NT-3 growth factors receptor (Homo sapiens) (UniProt Q16620); conditions: at 10 µM
[17] = target: T6, Serine/threonine-protein kinase ULK2 (Homo sapiens) (UniProt Q8IYT8); conditions: at 1 µM
T6 sequence (whole entry): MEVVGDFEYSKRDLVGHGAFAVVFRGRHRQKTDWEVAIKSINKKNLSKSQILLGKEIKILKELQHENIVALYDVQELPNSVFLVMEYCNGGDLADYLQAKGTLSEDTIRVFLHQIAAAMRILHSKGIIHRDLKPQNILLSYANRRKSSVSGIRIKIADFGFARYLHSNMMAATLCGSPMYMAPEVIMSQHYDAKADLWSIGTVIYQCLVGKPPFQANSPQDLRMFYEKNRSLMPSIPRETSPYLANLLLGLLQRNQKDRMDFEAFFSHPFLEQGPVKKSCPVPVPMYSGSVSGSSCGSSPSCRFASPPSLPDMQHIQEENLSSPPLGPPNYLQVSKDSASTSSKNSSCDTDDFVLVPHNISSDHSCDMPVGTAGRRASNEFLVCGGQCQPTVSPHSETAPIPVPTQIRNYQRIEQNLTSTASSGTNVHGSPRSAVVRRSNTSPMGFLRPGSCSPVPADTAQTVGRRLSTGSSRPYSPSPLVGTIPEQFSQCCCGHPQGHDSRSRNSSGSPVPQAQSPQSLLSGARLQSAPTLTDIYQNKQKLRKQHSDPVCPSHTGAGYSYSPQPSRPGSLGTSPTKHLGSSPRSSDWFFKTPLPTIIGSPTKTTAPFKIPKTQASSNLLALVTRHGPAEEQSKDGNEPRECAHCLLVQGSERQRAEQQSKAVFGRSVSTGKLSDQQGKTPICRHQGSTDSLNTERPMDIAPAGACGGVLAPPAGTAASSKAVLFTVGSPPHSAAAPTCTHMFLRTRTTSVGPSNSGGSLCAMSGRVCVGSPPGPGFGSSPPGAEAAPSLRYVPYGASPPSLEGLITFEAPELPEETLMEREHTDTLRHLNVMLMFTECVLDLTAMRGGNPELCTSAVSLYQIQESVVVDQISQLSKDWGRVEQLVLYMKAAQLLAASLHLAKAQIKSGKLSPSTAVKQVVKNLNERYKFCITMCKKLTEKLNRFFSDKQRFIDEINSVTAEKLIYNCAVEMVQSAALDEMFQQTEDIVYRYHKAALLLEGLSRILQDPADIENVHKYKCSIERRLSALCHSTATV

[18] = target: T6, Serine/threonine-protein kinase ULK2 (Homo sapiens); conditions: at 10 µM
[19] = target: Serine/threonine-protein kinase VRK2 (Homo sapiens) (UniProt Q86Y07); conditions: at 1 µM
Chain of Serine/threonine-protein kinase VRK2 (Homo sapiens) (Q86Y07 whole entry): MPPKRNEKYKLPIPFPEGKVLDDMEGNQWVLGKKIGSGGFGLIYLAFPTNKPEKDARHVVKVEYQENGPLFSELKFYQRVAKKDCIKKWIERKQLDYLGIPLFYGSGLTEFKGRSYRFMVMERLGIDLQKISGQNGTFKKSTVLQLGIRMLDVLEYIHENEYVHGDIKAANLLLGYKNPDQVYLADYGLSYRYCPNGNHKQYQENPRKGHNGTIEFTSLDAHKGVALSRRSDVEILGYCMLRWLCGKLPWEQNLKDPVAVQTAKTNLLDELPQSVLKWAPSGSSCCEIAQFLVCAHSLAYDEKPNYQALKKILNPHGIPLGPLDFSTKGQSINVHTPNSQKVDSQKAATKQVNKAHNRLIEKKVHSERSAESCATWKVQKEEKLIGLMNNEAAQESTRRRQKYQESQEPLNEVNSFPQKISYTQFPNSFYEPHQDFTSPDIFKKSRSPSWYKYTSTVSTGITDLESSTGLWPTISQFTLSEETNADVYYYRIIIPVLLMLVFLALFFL

[20] = target: Serine/threonine-protein kinase VRK2 (Homo sapiens) (UniProt Q86Y07); conditions: at 10 µM

Compound | residual activity [1] [%] | residual activity [2] [%] | residual activity [3] [%] | residual activity [4] [%] | residual activity [5] [%] | residual activity [6] [%] | residual activity [7] [%] | residual activity [8] [%] | residual activity [9] [%] | residual activity [10] [%] | residual activity [11] [%] | residual activity [12] [%] | residual activity [13] [%] | residual activity [14] | residual activity [15] [%] | residual activity [16] [%] | residual activity [17] [%] | residual activity [18] [%] | residual activity [19] | residual activity [20] [%]
CC(C)[C@H](CO)Nc1nc(Nc2cc(N)cc(Cl)c2)c2ncn(C(C)C)c2n1 | 86 | 66 | 90 | 61 | 13 | 100 | 52 | 5 | 0 | 63 | 17 | 41 | 8 | 87% (inactive) |  |  |  |  |  | 
CCCCc1c(-c2ccc(O)cc2)[nH]c2nccnc12 | 58 | 59 | 85 |  |  |  |  | 61 | 12 |  |  | 73 | 31 |  | 67 | 45 | 87 | 93 |  | 
Cn1c2ccccc2c2c3c(c4c5ccccc5n(CCC#N)c4c21)CNC3=O | 12 | 10 | 40 | 4 | 9 |  |  | 0 | -1 | 8 | 8 | 39 | 16 | 97% (inactive) | 44 | -12 | 99 |  | 97% (inactive) | 
O=C(CCCc1ccc(-c2ccccc2F)cc1)Nc1ccc(O)cc1 | 103 | 99 |  | 93 | 79 | 83 | 96 | 102 | 54 | 99 | 89 | 101 | 95 | 104% (inactive) | 93 | 100 | 112 | 98 | 102% (inactive) | 96
O=C(O)/C=C/c1cc(Br)c(Br)c(Br)c1Br | 81 | 99 | 102 | 94 | 96 | 99 | 89 |  |  | 94 | 95 | 98 | 93 |  | 109 | 83 | 109 | 107 | 109% (inactive) | 105
CCOC(=O)c1c(C)[nH]c(/C=C2\C(=O)Nc3ccccc32)c1C | 93 | 83 | 97 | 88 | 92 |  |  | 13 | 32 | 97 | 91 | 76 | 70 |  | 73 | 45 |  |  |  | 
COc1cc2nccc(Oc3ccc(NC(=S)NC(=O)c4ccccc4C)cc3)c2cc1OC | 93 | 76 | 81 | 79 | 36 | 33 | 13 | 44 | -1 | 88 | 37 | 99 | 76 | 76% (inactive) | 54 | 25 | 101 | 93 | 93% (inactive) | 90
